In PubChem BioAssay (NCATS):
Several values for one entry are separate records, joined by “and”; a condition that tells them apart may be missing. Equal entries are not always repeated. Records with an inconclusive call do not appear. Activity calls are given as the source filed them. The call rests on the fitted dose curve; in most records, active means well fitted inhibition curve with a large enough effect; inconclusive means small, poorly fitted or top-dose-only effect; inactive means no such curve, though single readings can be large or run the other way.

Test: qHTS for Inhibitors of the Aldehyde Dehydrogenase Family (ALDH1A2, ALDH1A3, ALDH2, ALDH3A1) (AID 2061307); further: nearly all actives have a fitted effect of over 50% in size; on Potency: test system not described further here
Conditions: ALDH inhibition qHTS; series mostly up to 50.3 µM; activity change, negative = inhibition: at the top concentration
On the % scale 0 is the no-effect control and ±100 the full control effect; potency means the concentration at half of the fitted maximal effect.

Potency, active:
COC(=O)c1ccc(CNc2ncnc3ccccc23)cc1 0.708 µM
CCOc1ccc(NC(=O)c2ccc(NC(=O)CN3C(=O)N(C)C4(CCCCC4)C3=O)cc2)cc1 7.08 µM
COc1cc(O)c(C(CC(=O)N2CC(C)CC(C)C2)c2ccc(C(N)=O)cc2)c(OC)c1 (stereo not given) 0.282 µM
CS(=O)(=O)c1cccc(-c2csc3ncnc(NCc4ccccn4)c23)c1 14.1 µM
CSc1sc(C(=O)NN)c2c1C(O)CCC2 (stereo not given) 22.5 µM
Fc1ccc(Cn2cnc3ccccc32)cc1F 12.7 µM
O=C(O)c1cc(-c2cccs2)nc2cc(Br)ccc12 10.1 µM
CCOc1ccc(NCC(=O)Nc2ccc(Cl)cc2C)cc1 2.25 µM and 7.94 µM
N#Cc1nc(-c2cccc3ccccc23)oc1NCCC1CNC1 15.8 µM
Cc1ccccc1CN1CCN(Cc2ccc3ccccc3n2)CC1CCO (stereo not given) 3.18 µM
Cc1sc(NC(=O)Cc2ccc3c(c2)OCO3)nc1-c1ccc2c(c1)CCN2C(=O)c1ccccc1OC(F)(F)F 3.16 µM
COC(=O)CNCc1c(O)ccc2ccccc12 6.34 µM
O=C(NCc1ccccc1Cl)c1csc(N2CCN(c3ccc(F)cc3)CC2)n1 2.51 µM
Cc1cc(Cl)ccc1-n1c(CCC(=O)O)ccc1-c1cccs1 12.7 µM
COCCCn1c(SCC(=O)Nc2ccc(C(N)=O)cc2)nnc1-c1ccc(Cl)cc1 2.24 µM
COc1cc(O)c(C(CC(=O)N2CC(C)CC(C)C2)c2ccc(NC(C)=O)cc2)c(OC)c1 (stereo not given) 31.6 µM
O=C(O)c1csc(-n2[nH]c(-c3ccc(F)c(Cc4ccccc4)c3)cc2=O)n1 22.5 µM

Activity change, negative = inhibition, inactive:
O=C1c2ccccc2-c2nnc(-c3ccccc3Cl)cc21 -13.3%
COc1ccc(C(=O)N=Nc2c(O)n(Cc3c(Cl)cccc3Cl)c3ccccc23)cc1 53.1%
CN(C)c1ccc(C(=O)Nc2nnc(C3=COCCO3)o2)cc1 -2%
CCN1CCC(N(CCc2ccccc2)Cc2ccccc2)CC1 3.29%
NC(=O)Nc1ccc(CNC(=O)C2Cc3ccccc3O2)cc1 (stereo not given) -4.52% [at 34.4 µM]
CN(C)C(C(=O)N1CCN(c2ccc(C#N)cc2)CC1)c1ccccc1F (stereo not given) 2.22% [at 34.4 µM]
COc1c(F)cc2[nH]c(C(=O)O)cc2c1F -12.3%
Cc1cc(NC(=O)c2cscn2)ccc1C(=O)O -13.7% [at 34.4 µM]
Cc1c(P(=S)(c2ccccc2)c2ccccc2)[n+]2ccccc2n1C/C=C/c1ccc(Br)cc1 70.8%
CC(C)Oc1ccccc1NC(=O)N1CCN(c2ccccc2)CC1 -14.5% [at 34.4 µM]
CCOc1ccc(C(=O)NCc2nc(-c3ccc(Cl)cc3)no2)cc1OCC -0.628% [at 34.4 µM]
O=Cc1ccc(Sc2ccccn2)o1 3.67%
COc1cccc(-c2cnc(N3CCC(C(N)=O)CC3)s2)c1 -14.1%
c1ccc(Nc2cc(-c3ccoc3)ncn2)cc1 -13%
CC(=O)c1cccc(NC(=O)c2noc3c2CSc2ccccc2-3)c1 -16% [at 34.4 µM]
O=C(NC1CCCc2c1cnn2-c1ccc(OCCOCCOCCNCCc2cn(-c3cc4ccc(O)cc4oc3=O)nn2)cc1)c1ccccn1 (stereo not given) -28.5%
Cc1nc(SCCc2nc3ccccc3[nH]2)c2oc3ccccc3c2n1 -27.6%
O=C(O)c1ccnc(-n2cc(Br)cn2)c1 -2.09%
Cn1cc2c(=O)n(-c3ccccc3)c(SCc3cccc(F)c3)nc2n1 -0.291% [at 34.4 µM]
COc1ccc(NC(=O)C2CCN(c3ccc(Sc4ccc(C)cc4)nn3)CC2)cc1 -34.3% [at 34.4 µM]
CC(=O)c1c(C)[nH]c2ccc(O)cc12 4.59% [at 34.4 µM]
COc1ccc(C2CC(=O)Nc3nc(N4CCCCC4)sc32)c(OC)c1 (stereo not given) -5.83%
CCOC(=O)COc1ccc2c(c1)c(C(=O)c1ccccc1)c(C)n2-c1ccc(OC)cc1 3.44% [at 34.4 µM]
